# Data reported in PMC5540273 (PLoS ONE, 2017).
# Read-outs that look alike come from different tables or passages of the source.
# Experiments:
# Conditions in all cases: n = 1
# SIK2 = test system: SIK2
# SIK = test system: SIK
# SLK = test system: SLK
# SNARK = test system: T1, SNARK
# T1 construct: gene NUAK2
# SNRK = test system: SNRK
# SRC = test system: SRC
# SRMS = test system: SRMS
# SRPK1 = test system: SRPK1
# SRPK2 = test system: SRPK2
# SRPK3 = test system: SRPK3
# [1] = concentration: 1 μM, replicates: in singlicate
# 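Further: KINOMEscan kinase panel screen.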
structure (smiles),measurement,setting,value
Cc1ccc(-c2cc(-c3c[nH]nc3-c3ccccn3)ccn2)cc1 [GW684088],%Inh,SIK2; [1],0%
same,%Inh,SIK; [1],0%
same,%Inh,SLK; [1],0%
same,%Inh,SNARK; [1],0%
same,%Inh,SNRK; [1],0%
same,%Inh,SRC; [1],0%
same,%Inh,SRMS; [1],9%
same,%Inh,SRPK1; [1],13%
same,%Inh,SRPK2; [1],52%
same,%Inh,SRPK3; [1],0%
Cn1ccc2ncnc(Oc3ccc(NC(=O)Nc4ccccc4)cc3)c21,%Inh,SIK2; [1],27%
same,%Inh,SIK; [1],0%
same,%Inh,SLK; [1],22%
same,%Inh,SNARK; [1],19%
same,%Inh,SNRK; [1],33%
same,%Inh,SRC; [1],11%
same,%Inh,SRMS; [1],0%
same,%Inh,SRPK1; [1],0%
same,%Inh,SRPK2; [1],0%
same,%Inh,SRPK3; [1],9%
Cc1ccc(NC(=O)Nc2cccc(C(F)(F)F)c2)cc1 [GSK955403],%Inh,SIK2; 1 µM,0%
same,%Inh,SIK; 1 µM,0%
same,%Inh,SLK; 1 µM,5%
same,%Inh,SNARK; 1 µM,0%
same,%Inh,SNRK; 1 µM,0%
same,%Inh,SRC; 1 µM,15%
same,%Inh,SRMS; 1 µM,0%
same,%Inh,SRPK1; 1 µM,17%
same,%Inh,SRPK2; 1 µM,5%
same,%Inh,SRPK3; 1 µM,0%
Cc1cccc(-c2nc(-c3ccc(S(C)(=O)=O)cc3)sc2-c2ccnc(NCCc3ccccc3)c2)c1,%Inh,SIK2; [1],11%
same,%Inh,SIK; [1],7%
same,%Inh,SLK; [1],7%
same,%Inh,SNARK; [1],0%
same,%Inh,SNRK; [1],7%
same,%Inh,SRC; [1],0%
same,%Inh,SRMS; [1],0%
same,%Inh,SRPK1; [1],0%
same,%Inh,SRPK2; [1],23%
same,%Inh,SRPK3; [1],0%
CS(=O)(=O)c1ccc(-c2nc3n(c2-c2ccncc2)CCC3)cc1 [SKF-105942],%Inh,SIK2; [1],0%
same,%Inh,SIK; [1],1%
same,%Inh,SLK; [1],0%
same,%Inh,SNARK; [1],0%
same,%Inh,SNRK; [1],14%
same,%Inh,SRC; [1],0%
same,%Inh,SRMS; [1],0%
same,%Inh,SRPK1; [1],0%
same,%Inh,SRPK2; [1],0%
same,%Inh,SRPK3; [1],22%
CN(C)CCN(C)C(=O)c1cc(-c2ccncc2)c(-c2ccc(Cl)c(O)c2)o1.Cl.Cl [SB-710397],%Inh,SIK2; [1],0%
same,%Inh,SIK; [1],0%
same,%Inh,SLK; [1],91.7%
same,%Inh,SNARK; [1],0%
same,%Inh,SNRK; [1],0%
same,%Inh,SRC; [1],11%
same,%Inh,SRMS; [1],0%
same,%Inh,SRPK1; [1],0%
same,%Inh,SRPK2; [1],18%
same,%Inh,SRPK3; [1],0%
CC1=C(C(=O)Nc2cc3cn[nH]c3cc2F)C(c2ccc(C(F)(F)F)cc2)CC(=O)N1 (stereo not drawn) [GSK429286],%Inh,SIK2; [1],0%
same,%Inh,SIK; [1],0%
same,%Inh,SLK; [1],1%
same,%Inh,SNARK; [1],80%
same,%Inh,SNRK; [1],0%
same,%Inh,SRC; [1],0%
same,%Inh,SRMS; [1],0%
same,%Inh,SRPK1; [1],0%
same,%Inh,SRPK2; [1],0%
same,%Inh,SRPK3; [1],0%
Nc1nc(-c2nccs2)c(-c2ccnc3ccccc23)s1 [GW693542],%Inh,SIK2; [1],0%
same,%Inh,SIK; [1],0%
same,%Inh,SLK; [1],9%
same,%Inh,SNARK; [1],8%
same,%Inh,SNRK; [1],0%
same,%Inh,SRC; [1],0%
same,%Inh,SRMS; [1],0%
same,%Inh,SRPK1; [1],20%
same,%Inh,SRPK2; [1],0%
same,%Inh,SRPK3; [1],31%
Cc1cc(N2Cc3ccccc3C2)nc(Nc2ccc(S(=O)(=O)N3CCOCC3)cc2)n1.Cl [GSK1669917],%Inh,SIK2; [1],0%
same,%Inh,SIK; [1],0%
same,%Inh,SLK; [1],0%
same,%Inh,SNARK; [1],10%
same,%Inh,SNRK; [1],0%
same,%Inh,SRC; [1],0%
same,%Inh,SRMS; [1],0%
same,%Inh,SRPK1; [1],0%
same,%Inh,SRPK2; [1],0%
same,%Inh,SRPK3; [1],0%
Cl.O=C(Nc1cccc(-c2nn3ncccc3c2-c2ccnc(Nc3cccnc3)n2)c1)c1c(F)cccc1F [GSK312879],%Inh,SIK2; [1],0%
same,%Inh,SIK; [1],0%
same,%Inh,SLK; [1],17%
same,%Inh,SNARK; [1],0%
same,%Inh,SNRK; [1],0%
same,%Inh,SRC; [1],13%
same,%Inh,SRMS; [1],5%
same,%Inh,SRPK1; [1],30%
same,%Inh,SRPK2; [1],0%
same,%Inh,SRPK3; [1],7%
COc1ccc2nc(-c3cccc(C)n3)nc(Nc3ccncc3)c2c1 [GSK204919],%Inh,SIK2; [1],2%
same,%Inh,SIK; [1],0%
same,%Inh,SLK; [1],9%
same,%Inh,SNARK; [1],0%
same,%Inh,SNRK; [1],0%
same,%Inh,SRC; [1],5%
same,%Inh,SRMS; [1],0%
same,%Inh,SRPK1; [1],26%
same,%Inh,SRPK2; [1],0%
same,%Inh,SRPK3; [1],16%
Cc1ccc(C(=O)Nc2ccc(Nc3ccnc4cc(-c5ccccn5)ccc34)cc2O)cc1.Cl [GW440146],%Inh,SIK2; [1],0%
same,%Inh,SIK; [1],18%
same,%Inh,SLK; [1],0%
same,%Inh,SNARK; [1],0%
same,%Inh,SNRK; [1],0%
same,%Inh,SRC; [1],56%
same,%Inh,SRMS; [1],80%
same,%Inh,SRPK1; [1],27%
same,%Inh,SRPK2; [1],0%
same,%Inh,SRPK3; [1],3%
O=C(O)COc1ncnc2cc(-c3ccc4[nH]ncc4c3)sc12,%Inh,SIK2; [1],0%
same,%Inh,SIK; [1],8%
same,%Inh,SLK; [1],0%
same,%Inh,SNARK; [1],13%
same,%Inh,SNRK; [1],11%
same,%Inh,SRC; [1],0%
same,%Inh,SRMS; [1],8%
same,%Inh,SRPK1; [1],0%
same,%Inh,SRPK2; [1],0%
same,%Inh,SRPK3; [1],1%
Clc1cc(Cl)cc(Nc2ccnc(Nc3cc(Cl)cc(Cl)c3)n2)c1 [GSK175726],%Inh,SIK2; [1],0%
same,%Inh,SIK; [1],8%
same,%Inh,SLK; [1],8%
same,%Inh,SNARK; [1],10%
same,%Inh,SNRK; [1],0%
same,%Inh,SRC; [1],49%
same,%Inh,SRMS; [1],11%
same,%Inh,SRPK1; [1],0%
same,%Inh,SRPK2; [1],0%
same,%Inh,SRPK3; [1],0%
Cc1csc(-c2nc(Nc3ccncc3)c3ccccc3n2)n1 [GW869640],%Inh,SIK2; [1],1%
same,%Inh,SIK; [1],4%
same,%Inh,SLK; [1],22%
same,%Inh,SNARK; [1],26%
same,%Inh,SNRK; [1],20%
same,%Inh,SRC; [1],8%
same,%Inh,SRMS; [1],25%
same,%Inh,SRPK1; [1],0%
same,%Inh,SRPK2; [1],0%
same,%Inh,SRPK3; [1],39%
COc1ccccc1-c1ccc2c(NC(=O)C3CC3)n[nH]c2n1 [SB-711239],%Inh,SIK2; [1],0%
same,%Inh,SIK; [1],3%
same,%Inh,SLK; [1],8%
same,%Inh,SNARK; [1],8%
same,%Inh,SNRK; [1],14%
same,%Inh,SRC; [1],6%
same,%Inh,SRMS; [1],0%
same,%Inh,SRPK1; [1],0%
same,%Inh,SRPK2; [1],31%
same,%Inh,SRPK3; [1],13%
CCn1c(-c2cccnc2O)nc2cnccc21 [SB-736715],%Inh,SIK2; [1],0%
same,%Inh,SIK; [1],0%
same,%Inh,SLK; [1],0%
same,%Inh,SNARK; [1],0%
same,%Inh,SNRK; [1],0%
same,%Inh,SRC; [1],0%
same,%Inh,SRMS; [1],0%
same,%Inh,SRPK1; [1],0%
same,%Inh,SRPK2; [1],0%
same,%Inh,SRPK3; [1],20%
C[C@@H]1CCCCN1c1cc(-c2ccc3c(N)n[nH]c3c2)nc(N)n1 [GSK2258759],%Inh,SIK2; [1],0%
same,%Inh,SIK; [1],0%
same,%Inh,SLK; [1],0%
same,%Inh,SNARK; [1],2%
same,%Inh,SNRK; [1],0%
same,%Inh,SRC; [1],0%
same,%Inh,SRMS; [1],0%
same,%Inh,SRPK1; [1],0%
same,%Inh,SRPK2; [1],0%
same,%Inh,SRPK3; [1],0%
